Bioassay records as filed in PubChem.
PrP 5UTR inh: suppresses PrP 5' UTR mRNA reporter expression. 340,000 compounds, 0.35% hits. AID 488862. inhibition, % (no concentration beside the values). cell-based PrP 5' UTR mRNA reporter, plate reader; in the data active = inhibition above about 52%
GDH-TPI counter: counter-screen for M. tuberculosis FBA inhibitors: GDH-TPI coupled enzymes | GDH-TPI coupled enzyme counterscreen, NADH absorbance | inhibition, % at 4.8 µM | 360,000 compounds, 1.2% hits; in the data active = inhibition above about 30%
Mtb FBA inh: inhibitors of M. tuberculosis fructose-bisphosphate aldolase. purified M. tuberculosis FBA, fluorescence read-out. inhibition, % at 1 µM. 360,000 compounds, 2.3% hits; in the data active = inhibition above about 27%
Target sequence (P9WQA3 whole entry, looked up): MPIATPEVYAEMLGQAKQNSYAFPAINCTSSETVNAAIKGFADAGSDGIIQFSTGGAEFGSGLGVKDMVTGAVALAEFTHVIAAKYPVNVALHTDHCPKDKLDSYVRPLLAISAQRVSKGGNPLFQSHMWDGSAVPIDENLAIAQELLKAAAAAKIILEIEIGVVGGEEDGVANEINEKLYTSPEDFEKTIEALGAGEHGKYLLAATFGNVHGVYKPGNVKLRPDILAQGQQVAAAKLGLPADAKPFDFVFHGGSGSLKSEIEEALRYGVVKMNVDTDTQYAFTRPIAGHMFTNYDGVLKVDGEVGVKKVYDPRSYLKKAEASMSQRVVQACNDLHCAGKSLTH
Mtb hypoxia rep: Mtb hypoxia fluorescent reporter inhibition; fluorescence inhibition, % (test concentration not listed); M. tuberculosis hypoxia-regulated fluorescent reporter, fluorescence; 300,000 compounds, 0.1% hits; AID 1159583; in the data active = fluorescence inhibition mostly above about 23%, no sharp cut-off; inactive = mostly below about 17%
Yp Topo-I inh: blocks Yersinia pestis topoisomerase I activity; Y. pestis Topo-I cleavage product accumulation, plate reader; activity, % at 10 µM; 360,000 compounds, 0.064% hits; AID 504884; in the data active = activity above about 50%, passing the limit was not always enough
PrPC TRFRET: reduces human prion protein on the cell surface; inhibition, % at 13.8 µM; 370,000 compounds, 0.43% hits; cell surface PrPC, TR-FRET read-out; in the data active = inhibition above about 24%
Numbers stand for hits. Hits are enriched below; roughly 3.8% of the tested compounds scored in any of these assays.

For CC1CN(C(=O)/C=C/c2ccc3c(c2)OCO3)CC(C)O1 (stereo not drawn) the results were PrP 5UTR inh inactive, GDH-TPI counter 34.8, Mtb FBA inh inactive, Mtb hypoxia rep 91.1, Yp Topo-I inh inactive and PrPC TRFRET inactive.
`COc1ccc(C2CC(=O)C=C(C=Cc3ccc(Cl)cc3)C2)cc1` (stereo not drawn) gave Mtb hypoxia rep inactive.
Screening Cc1nnc(N2CCCC(C(=O)NCc3ccccc3F)C2)c2nn(-c3ccccc3)c(C)c12 (stereo not drawn) returned PrP 5UTR inh inactive, GDH-TPI counter inactive, Mtb FBA inh inactive, Mtb hypoxia rep inactive, Yp Topo-I inh inactive and PrPC TRFRET inactive.
Screening COc1ccc(-c2cc(=O)oc3cc(O)ccc23)cc1 returned PrP 5UTR inh inactive, GDH-TPI counter inactive, Mtb FBA inh inactive, Mtb hypoxia rep inactive, Yp Topo-I inh inactive and PrPC TRFRET inactive.
For Cc1nn(CC#N)c(=O)n1-c1ccc(C(C)C)cc1 the results were PrP 5UTR inh inactive, GDH-TPI counter inactive, Mtb FBA inh inactive, Mtb hypoxia rep inactive, Yp Topo-I inh inactive and PrPC TRFRET inactive.
For NC(=O)NN=Cc1coc2ccc(O)cc2c1=O the results were Mtb hypoxia rep inactive.
CC(=O)/C(N=Nc1ccc(-n2ccc(C(F)(F)F)n2)cc1)=C(\C)O was read as PrP 5UTR inh inactive, GDH-TPI counter 35.2, Mtb FBA inh inactive, Mtb hypoxia rep inactive, Yp Topo-I inh inactive and PrPC TRFRET inactive.
COc1ccc(SCC(C)CN2CCC(C)CCC2=O)cc1 (stereo not drawn) was read as Mtb hypoxia rep inactive.
For CCN(CC)c1ccc(/C=C2\C(=O)NC(=O)N(Cc3ccco3)C2=O)cc1 the results were PrP 5UTR inh inactive, GDH-TPI counter 31, Mtb FBA inh inactive, Mtb hypoxia rep inactive, Yp Topo-I inh inactive and PrPC TRFRET inactive.
`C=CCn1c(=O)c(C#N)cc2c(=O)n3ccccc3nc21` gave PrP 5UTR inh inactive, GDH-TPI counter inactive, Mtb FBA inh active, Mtb hypoxia rep inactive, Yp Topo-I inh inactive and PrPC TRFRET inactive.
For COc1cc(/C=C(/C#N)C(=O)NCc2ccccc2)cc(OC)c1OC the results were PrP 5UTR inh inactive, GDH-TPI counter 50.0, Mtb FBA inh inactive, Mtb hypoxia rep inactive, Yp Topo-I inh inactive and PrPC TRFRET inactive.
For CCN1C(=O)C(=C2Sc3ccccc3N2CC)OC1=S the results were Mtb hypoxia rep inactive.
CCOC(=O)C1(CC(C)=NNC(N)=O)CC(C)OC1=O (stereo not drawn) was read as Mtb hypoxia rep inactive.
Screening CCCNC(=O)N1C2CCC1C(C(=O)OC)=C(c1cc3ccccc3s1)C2 (stereo not drawn) returned Mtb hypoxia rep inactive.
For Oc1ccc(/C=N\Nc2nncc(-c3ccccc3)n2)cc1 the results were PrP 5UTR inh inactive, GDH-TPI counter 40, Mtb FBA inh inactive, Yp Topo-I inh inactive and PrPC TRFRET inactive.
Screening N#CC1(NC(=O)COC(=O)c2nccnc2N)CCCCC1 returned PrP 5UTR inh inactive, GDH-TPI counter inactive, Mtb FBA inh 165, Mtb hypoxia rep inactive, Yp Topo-I inh inactive and PrPC TRFRET inactive.
COc1cccc2[nH]c3c(=O)n(CCN(C)C)cnc3c12 was read as PrP 5UTR inh inactive, GDH-TPI counter inactive, Mtb FBA inh 117, Mtb hypoxia rep inactive, Yp Topo-I inh inactive and PrPC TRFRET inactive.
Screening COC(=O)C(C)Sc1ncnc2c1nnn2-c1ccc(F)cc1 (stereo not drawn) returned PrP 5UTR inh inactive, GDH-TPI counter inactive, Mtb FBA inh inactive, Mtb hypoxia rep inactive, Yp Topo-I inh inactive and PrPC TRFRET inactive.
Screening Cc1c(C(=O)N/N=C/c2cccnc2)sc(N)c1C#N returned PrP 5UTR inh inactive, GDH-TPI counter 31, Mtb FBA inh inactive, Yp Topo-I inh inactive and PrPC TRFRET inactive.
Cc1coc2cc3oc(=O)cc(C)c3cc12 was read as PrP 5UTR inh inactive, GDH-TPI counter inactive, Mtb FBA inh inactive, Yp Topo-I inh inactive and PrPC TRFRET inactive.
Screening CCOC(=O)NN=C(C)c1ccc(-n2cnnn2)cc1 returned Mtb hypoxia rep inactive.
`Cc1ccc(/C=C(\C#N)C(=O)NC(C)c2ccccc2)o1` (stereo not drawn) gave PrP 5UTR inh inactive, GDH-TPI counter 33, Mtb FBA inh inactive, Mtb hypoxia rep inactive, Yp Topo-I inh inactive and PrPC TRFRET inactive.
COc1cccc(/C=N/NC(=O)Cn2ccnc2C)c1 was read as PrP 5UTR inh inactive, GDH-TPI counter inactive, Mtb FBA inh inactive, Yp Topo-I inh inactive and PrPC TRFRET inactive.
For CC1(C(=O)NCCc2ccccc2)Cc2c(-c3ccccc3)ccnc2O1 (stereo not drawn) the results were GDH-TPI counter inactive, Mtb FBA inh inactive, Yp Topo-I inh inactive and PrPC TRFRET inactive.
COc1ccc2cc3cc(C(=O)NCc4ccc5c(c4)OCO5)oc3nc2c1 was read as PrP 5UTR inh inactive, GDH-TPI counter 37, Mtb FBA inh inactive, Yp Topo-I inh inactive and PrPC TRFRET inactive.
CCN(CC)CCCNc1nc2cc(OC)c(OC)cc2c2nc(-c3cccnc3)nn12 was read as PrP 5UTR inh inactive, GDH-TPI counter inactive, Mtb FBA inh inactive, Mtb hypoxia rep 39.3, Yp Topo-I inh inactive and PrPC TRFRET inactive.
COc1ccc(N2C(=O)CSC2=NC(=S)Nc2ccccc2)cc1 was read as Mtb hypoxia rep inactive.
`O=S(=O)(CCN1CCN(c2ccccn2)CC1)c1ccc(F)cc1` gave PrP 5UTR inh inactive, GDH-TPI counter inactive, Mtb FBA inh inactive, Mtb hypoxia rep inactive, Yp Topo-I inh inactive and PrPC TRFRET inactive.
`O=C(Nc1nc2ccccc2[nH]1)c1ccc(OC(F)F)cc1` gave PrP 5UTR inh inactive, GDH-TPI counter inactive, Mtb FBA inh inactive, Mtb hypoxia rep inactive, Yp Topo-I inh inactive and PrPC TRFRET inactive.
For COc1ccc2cc(CNCCOCCOCCNCc3ccc4cc(OC)ccc4c3)ccc2c1 the results were PrP 5UTR inh inactive, GDH-TPI counter inactive, Mtb FBA inh inactive, Yp Topo-I inh inactive and PrPC TRFRET 32.1.
`CCOC(=O)c1c(N)n(CCOC(=O)c2cccs2)c2nc3ccccc3nc12` gave PrP 5UTR inh inactive, GDH-TPI counter inactive, Mtb FBA inh 172.5, Mtb hypoxia rep inactive, Yp Topo-I inh inactive and PrPC TRFRET inactive.
For Cc1cc(NCCCN2CCOCC2)n2c(nc3ccccc32)c1C#N the results were PrP 5UTR inh inactive, GDH-TPI counter inactive, Mtb FBA inh active, Mtb hypoxia rep inactive, Yp Topo-I inh inactive and PrPC TRFRET inactive.
`Clc1ccc(-c2cn3cccnc3n2)cc1Cl` gave PrP 5UTR inh inactive, GDH-TPI counter inactive, Mtb FBA inh 70, Yp Topo-I inh inactive and PrPC TRFRET inactive.
